Results as given in PubChem BioAssay (NCI).
Compounds without any hit were thinned out: in the full panel of roughly 83,000, 20% have a hit.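 Each cell line was grown in a 96-well plate and treated with one concentration of compound for 48 hours. Values below 10 were considered active.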 The source made the active and inactive calls.

Assays:
Experiment in all cases: NCI-60 one-dose screen, 48 h (100 = growth as untreated, 0 = no growth, -100 = all killed)
Conditions in all cases: 10 µM unless noted
[1] = test system: NCI-H23 lung
[2] = test system: NCI-H322M lung
[3] = test system: HOP-62 NSCLC
[4] = test system: NCI-H460 lung
[5] = test system: HOP-92 NSCLC
[6] = test system: NCI-H522 lung
[7] = test system: A549/ATCC NSCLC
[8] = test system: 786-0 renal
[9] = test system: COLO 205 colon
[10] = test system: DU-145 prostate
[11] = test system: K-562 leukemia
[12] = test system: MALME-3M melanoma
[13] = test system: MDA-MB-231 breast
[14] = test system: RXF 393 renal
[15] = test system: SF-268 CNS
[16] = test system: SF-295 CNS
[17] = test system: SF-539 CNS
[18] = test system: UACC-257 melanoma
[19] = test system: M14 melanoma
[20] = test system: NCI-H226 lung

Measured: growth

O=C(CSc1nnc2sc(Nc3cccc(Cl)c3)nn12)c1ccc(F)cc1
inactive: [1] 80.3% | [2] 91.5% | [3] 97.7% | [4] 95.8% | [5] 74.5% | [6] 75.6% | [7] 87.1% | [8] 91.4% | [9] 92.6% | [10] 104% | [11] 90.6% | [12] 116% | [13] 79.7% | [14] 102% | [15] 101% | [16] 97.2% | [17] 102% | [18] 102% | [19] 96%

COc1cc2cc(NCc3ccc(OC(F)F)cc3)nc(C)c2cc1OC
inactive: [1] 45.1% | [2] 53.4% | [3] 58.7% | [4] 57.2% | [5] 63% | [6] 45.3% | [7] 72.1% | [8] 61.8% | [9] 65.7% | [10] 75.8% | [11] 34% | [12] 72.4% | [13] 62.6% | [14] 67.1% | [15] 73.2% | [16] 35% | [17] 69.1% | [18] 87.5% | [19] 63.9%

COC(=O)c1c2c(c(C)[n+]([O-])c1C)C(=O)C=CC2=O
inactive: [5] 45.8% | [11] 10.5% | [16] 19%
active: [1] -68.3% | [20] -91.9% | [3] -65.4% | [4] 2.35% | [6] -70.1% | [8] -29.9% | [10] -78.6% | [12] -87.8% | [13] 0.888% | [14] -76.2% | [15] -0.514% | [17] -98.2% | [18] -80.8% | [19] -82.8%

N/C(=N\c1nc2ccccc2s1)NC(=NC1CCCCC1)NC1CCCCC1
inactive: [1] 30.6% | [2] 40.4% | [3] 67.7% | [6] 14% | [8] 25.1% | [10] 14.3% | [13] 21.1% | [15] 60%
active: [4] -44.4% | [5] -1.22% | [9] -44.9% | [11] 3.16% | [12] -70% | [14] -46.9% | [16] -34.9% | [17] -44.7% | [18] -52.6% | [19] -55.8%

CC(C)=CC(=O)N[C@@H]1CC2CCC3C(CC[C@@]4(C)C3CC[C@@H]4C(C)N(C)C)[C@@]2(C)C[C@@H]1O (stereo partly drawn)
active: [11] -17.1% | [17] -19.5%
inactive: [1] 43.8% | [2] 104% | [3] 56.4% | [4] 32.1% | [5] 40.6% | [6] 83% | [7] 74.5% | [8] 58.5% | [9] 14.8% | [10] 74.1% | [12] 32.3% | [13] 74.6% | [14] 20.6% | [15] 32.3% | [16] 11.1% | [18] 31.2% | [19] 47.3%

O=C(N=Nc1c(O)[nH]c2ccccc12)Nc1ccc(Cl)cc1
inactive: [1] 93% | [2] 75.3% | [3] 98.6% | [4] 91.3% | [5] 80% | [6] 89.8% | [7] 92.5% | [8] 97.8% | [9] 99.5% | [10] 108% | [11] 81.5% | [12] 96.3% | [13] 102% | [14] 96.3% | [15] 101% | [16] 101% | [17] 83.8% | [18] 95.8% | [19] 95.3%

COc1ccc2nc(Cl)c(/C=C/C(=O)c3ccc(NC(=O)CSc4nnc(-c5ccc(Cl)c(Cl)c5)n4-c4ccccc4)cc3)cc2c1
inactive: [1] 96.5% | [2] 93.6% | [3] 83.2% | [4] 97.7% | [5] 67.8% | [6] 74.1% | [7] 69.7% | [8] 92.3% | [9] 101% | [10] 98.2% | [11] 87.2% | [12] 92.3% | [13] 89.3% | [14] 91.8% | [15] 89.1% | [16] 94% | [17] 105% | [18] 81.1% | [19] 91.7%

COc1cc(-c2nc(NC(C)=O)sc2-c2ccnc(NCCNS(=O)(=O)c3ccccc3)n2)ccc1Cl
active: [6] 9.14% | [9] 2.47% | [17] 8.69% | [19] -20.4%
inactive: [1] 63.4% | [2] 79.1% | [3] 34.2% | [4] 11.8% | [5] 25.3% | [8] 34.7% | [10] 53.4% | [11] 13.8% | [12] 27.9% | [13] 35.1% | [14] 36.7% | [15] 38.4% | [16] 10.9% | [18] 47.1%
